JMJD2A Tudor = blocks the human JMJD2A Tudor domain. hit rate 4.4% among 390,000. Potency, µM (titrated, usually from 114 µM), most hits filed as inhibitors. O75164. AID 504339. AlphaScreen JMJD2A-Tudor / H3K4me3 peptide binding; further: nearly all actives have a fitted effect of over 50% in size
G9a inh = inhibitors of human histone lysine methyltransferase G9a. G9a H3K9 monomethylation, AlphaScreen, 2 h. Potency, µM (doses to about 102 µM), usual class: inhibitors. hit rate 8.8% among 350,000. AID 504332. Q96KQ7; further: nearly all actives have a fitted effect of over 75% in size
Target sequence (Q96KQ7 913-1193 limits assumed): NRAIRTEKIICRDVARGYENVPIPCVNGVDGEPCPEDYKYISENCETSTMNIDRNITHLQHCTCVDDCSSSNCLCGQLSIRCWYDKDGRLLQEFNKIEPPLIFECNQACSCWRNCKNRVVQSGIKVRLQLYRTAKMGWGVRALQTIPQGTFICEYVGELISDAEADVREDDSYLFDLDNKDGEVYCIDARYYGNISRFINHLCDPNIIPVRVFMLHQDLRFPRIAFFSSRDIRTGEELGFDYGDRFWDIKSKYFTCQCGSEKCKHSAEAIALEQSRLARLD
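Quantitative HTS format: methyltransferase activity on a biotin-tagged H3K9 peptide is measured by AlphaScreen, using a rabbit anti-monomethyl-H3K9 antibody with streptavidin donor and anti-IgG acceptor beads. Final levels are 20 nM enzyme, 500 nM peptide, 20 uM SAM; 2 h RT.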
BAZ2B block = BAZ2B (human) inhibition; Q9UIF8; AlphaScreen BAZ2B-H3K14Ac peptide displacement; AID 504333; Potency, µM (highest dose often 114 µM), usual class: inhibitors; hit rate 4.4% among 360,000; further: nearly all actives have a fitted effect of over 60% in size
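BAZ2B 50 nM plus b-H3(5-23)K14Ac 50 nM, PBS pH 7.4/0.01% Tween-20, 30 min RT; compound added (max 110 uM), 30 min RT; streptavidin donor/Ni-chelate acceptor beads 10 ug/mL final, 20 min dark; AlphaScreen read.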
GLS inh = inhibitors of human glutaminase (GLS); O94925; GLS enzymatic activity, qHTS titration; hit rate 0.21% among 410,000; AID 624170; Potency, µM (doses to about 45.5 µM), hits mostly inhibitors
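Read-out is an Amplex red fluorescence increase coupled through glutamate oxidase and HRP, measured before and after 30 min room-temperature incubation. hKGA is in 45 mM KH2PO4 (pH 8.2) with 0.02% Tween-20; glutamine added as 1mM solution.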
HP1b binding inh = HP1-beta chromodomain-methylated histone interaction inhibition; Potency, µM (doses to about 114 µM), actives largely listed as inhibitors; AID 540317; P83916; hit rate 0.56% among 390,000; AlphaScreen HP1-beta / biotin-H3K9me3 peptide binding; further: nearly all actives have a fitted effect of over 70% in size
Target sequence (P83916 whole entry, looked up): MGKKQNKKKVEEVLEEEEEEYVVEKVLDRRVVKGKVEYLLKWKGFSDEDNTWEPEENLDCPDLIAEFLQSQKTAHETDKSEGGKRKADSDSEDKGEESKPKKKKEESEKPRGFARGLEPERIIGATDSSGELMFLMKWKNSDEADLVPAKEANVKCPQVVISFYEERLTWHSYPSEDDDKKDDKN
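AlphaScreen: HP1-beta (50 nM) preformed 30 min with biotin-H3(1-18)K9me3 peptide (50 nM) in PBS pH 7.4, 0.01% Tween-20. Compound added for 30 min at RT, then streptavidin donor/nickel chelate acceptor beads (10 ug/mL) for 30 min.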
Large screens that a line does not name were inactive; ! = repeats disagree. A selection: hits, their analogues and other compounds. The true share with any hit is near 10%. The call rests on the fitted dose curve; in most records, active means well fitted curve in the direction sought with a large enough effect; inconclusive means small, poorly fitted or top-dose-only effect, or another doubt; inactive means no such curve, though single readings can be large; an effect the other way counts as inactive or inconclusive.

O=S(=O)(Nc1ccncc1)c1ccccc1	G9a inh 50µM, BAZ2B block inconclusive
CCc1nnc(SCc2nc(-c3ccccc3)oc2C)c2cc3sccc3n12	none
CC1CCC(NC(=O)CN2C(=O)C3CCCN3c3ncc(Cl)cc32)CC1 (configuration not stated)	G9a inh inconclusive (no result: JMJD2A Tudor, GLS inh, HP1b binding inh)
COc1ccc(C(Nc2ccccn2)c2c(NC(=O)c3ccco3)sc(C)c2C)cc1 (configuration not stated)	JMJD2A Tudor inconclusive, G9a inh 45µM, BAZ2B block inconclusive
COc1ccc(C(=O)NCC(c2cccnc2)N2CCc3ccccc3C2)cc1 (configuration not stated)	none
CC(=O)N=C1SC2CS(=O)(=O)CC2N1c1ccc(-c2nc3ccc(C)cc3s2)cc1 (configuration not stated)	none (no result: JMJD2A Tudor, GLS inh, HP1b binding inh)
COc1nccnc1NS(=O)(=O)c1ccc(NC(=O)c2cccc(C)c2)cc1	BAZ2B block 79µM (no result: G9a inh)
COc1ccc(/C=C/C(=O)N2CCC(c3nc4ccccc4o3)CC2)cc1	none
Cc1ccc(C(C)(C)NC(=O)C2CCC(=O)N(CC3CCCCC3)C2)cc1 (configuration not stated)	none
Cn1c(N)c(C(=O)COC(=O)c2cc(S(=O)(=O)NCc3ccccc3)ccc2O)c(=O)n(C)c1=O	none (no result: G9a inh, BAZ2B block)
CC(=O)Nc1ccc(NC(=O)COC(=O)c2c3c(nc4ccccc24)CCN(Cc2ccccc2)C3)cc1	G9a inh 50µM
Cc1ccc2c(c1)C(=O)CCN2	G9a inh inconclusive
Cc1ccc(CN2CC(C(=O)Nc3nnc(SCc4c(Cl)cccc4Cl)s3)CC2=O)cc1 (configuration not stated)	JMJD2A Tudor inconclusive, G9a inh 10µM, BAZ2B block inconclusive
CC(C)[C@@H]1NC(=O)c2cc([N+](=O)[O-])cc(I)c2NCC[C@@H](C(N)=O)NC(=O)[C@H](CO)NC1=O	G9a inh 13µM, BAZ2B block inconclusive (no result: JMJD2A Tudor, GLS inh, HP1b binding inh)
O=C(C1CC1)N1CCc2cc(Br)cc(S(=O)(=O)NCc3ccccn3)c21	JMJD2A Tudor 2.8µM
COc1ccc(CNC(=O)C(=O)NCC(c2cccs2)S(=O)(=O)c2ccc(C)cc2)cc1 (configuration not stated)	none
O=C1CCCCC2CCCCN12 (configuration not stated)	none (no result: JMJD2A Tudor, BAZ2B block, GLS inh, HP1b binding inh)
CCc1nn(CC(=O)NCCCOC)c(=O)c2cc3occc3n12	none
O=C(CCC(=O)N1CCSc2ccccc21)NC1CCCCC1	none
COC(=O)C(=N/Nc1ccccc1C(=O)OC)/C(C)=N/O	G9a inh 50µM
Cc1cc[n+](-c2nc([O-])sc2/C=N/Nc2ccc([N+](=O)[O-])cc2)cc1	G9a inh 45µM, BAZ2B block inconclusive
Cc1ccsc1C(=O)N1CCC1(C)C(=O)NCCC#N (configuration not stated)	none (no result: JMJD2A Tudor, G9a inh, BAZ2B block, HP1b binding inh)
CCS(=O)(=O)N1CCc2cc(C(=O)Nc3cc(C(F)(F)F)ccc3Cl)ccc21	none
C[N+]1(CC(=O)NNc2c3ccccc3nc3ccccc23)CCOCC1	G9a inh 50µM, BAZ2B block inconclusive (no result: JMJD2A Tudor, GLS inh, HP1b binding inh)
CCN(CC)c1ccc(S(=O)(=O)N2CCOCC2)cc1NC(=O)CSc1ccccc1	none
Cc1cccc(C)c1NC(=O)c1nc(S(=O)(=O)Cc2ccccc2)ncc1Cl	G9a inh inconclusive
COc1ccccc1N1CCN(C/C=C/c2ccc(N(C)C)cc2)CC1	G9a inh inconclusive, BAZ2B block 40µM (no result: JMJD2A Tudor, GLS inh, HP1b binding inh)
Cc1nnc(SCc2cc(=O)oc3ccc4ccccc4c23)n1Cc1ccccc1	G9a inh 35.5µM
Cc1ccc(N2C(=O)CC(Nc3ccc(Cl)c(S(=O)(=O)N(C)C)c3)C2=O)c(C)c1 (configuration not stated)	G9a inh inconclusive
Nc1c(Cl)ncnc1N/N=C/c1cccc(O)c1	none
CC(C)(C)NC(=S)NCCc1ccccc1	G9a inh 44.7µM
OC(c1ccc(F)cc1)c1ncc(-c2ccc3ccccc3c2)[nH]1 (configuration not stated)	none (no result: JMJD2A Tudor, G9a inh, BAZ2B block, HP1b binding inh)
O=C1CCSc2cccc3cccc(c23)N1	none
Cc1c(/C=N/NC(=O)CNc2ccccc2)c2ccccn2c1C(=O)c1ccncc1	G9a inh 45µM, BAZ2B block inconclusive
CCN1CCN(CCOCCOc2ccccc2)CC1	JMJD2A Tudor 17.8µM, BAZ2B block 79.4µM, HP1b binding inh inconclusive (no result: G9a inh)
COc1cc(CN2CCCCCC2)cc(OC)c1OC	JMJD2A Tudor 5µM, G9a inh 32µM, BAZ2B block inconclusive, HP1b binding inh inconclusive
Cc1ccc(C2CC(=O)N(Cc3ccccc3)c3c2c(C)nn3-c2nc(C)cc(C)n2)cc1 (configuration not stated)	none
O=C(NCCN1CCOCC1)c1cccc(NS(=O)(=O)c2ccc(Br)cc2)c1	G9a inh inconclusive
NC(=O)C1CCN(Cc2ccc(OCc3ccccc3)cc2)CC1	JMJD2A Tudor 3.5µM, G9a inh 10µM, BAZ2B block 56µM, HP1b binding inh inconclusive
CCOc1ccc(C2=NC(c3ccc(OC)cc3)=Nc3ccc(Cl)cc3N2)cc1	none
COc1cc2ccccc2cc1C(=O)Nc1cccc(-c2nc3cc(C)ccc3o2)c1C	none
O=Cc1ccc(-c2nc3ccccc3s2)o1	none
CCN(CC)c1ccc2c(c1)CCCN2	G9a inh 1.8µM, BAZ2B block 45µM (no result: JMJD2A Tudor, GLS inh, HP1b binding inh)
CCC(=O)Nc1c(C)nn(-c2ccc(C)c(C)c2)c1C	G9a inh 28.2µM
COC1OC2COC(c3ccccc3)OC2C2OC12 (configuration not stated)	none (no result: G9a inh, BAZ2B block)
COc1ccc(C(=O)NCCc2c[nH]c3ccccc23)cc1OC	none (no result: G9a inh)
COc1ccc(CNc2ccc3c(c2)nc(C)n3C)cc1	G9a inh 3.5µM
O=C(Nc1nc2c(s1)COc1ccccc1-2)c1cccs1	G9a inh 44.7µM
CCOC(=O)C1=C(N)n2c(s/c(=C\c3ccco3)c2=O)=C(C(=O)OCC)C1c1ccco1 (configuration not stated)	JMJD2A Tudor inconclusive, G9a inh inconclusive, BAZ2B block 7.94µM
CCO/C(=C/c1sc2ccc(OC)cc2[n+]1CCCS(=O)(=O)[O-])CC	none (no result: GLS inh)
O=C(N/C=C/c1ccco1)NCc1ccccc1	JMJD2A Tudor 79.4µM, G9a inh 25.1µM, BAZ2B block 44.7µM
CN(C)S(=O)(=O)c1ccc(NC(=S)NC(=O)c2ccc(Br)o2)cc1	G9a inh 56µM (no result: JMJD2A Tudor, GLS inh, HP1b binding inh)

Compound activity deposited in PubChem by National Center for Advancing Translational Sciences (NCATS).
